According to PubChem BioAssay (NCATS):
Records with an inconclusive call do not appear. Entries that show only a call come without a potency. Calls of active or inactive are those of the source. Calls follow the shape of the dose curve; as a rule, active = well fitted curve in the direction sought with a large enough effect; inconclusive = small, poorly fitted or top-dose-only effect, or another doubt; inactive = no such curve, though single readings can be large; an effect the other way counts as inactive or inconclusive.

Legend:
[1] = qHTS of pediatric cancer cell lines to identify multiple opportunities for drug repurposing: Primary screen for DAOY cells (AID 1347090); also: nearly all actives have a fitted effect of over 55% in size; also: potency is read from the fitted curve at half-maximal effect
How it was run: (§1)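 Cell viability, CellTiter-Glo luminescence; 500-1,000 cells/well, 8- or 11-point titration, 48 h compound exposure at 37 degrees C, 5% CO2. Controls: DMSO neutral, bortezomib 2.3 µM final as positive.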

[2] = qHTS of pediatric cancer cell lines to identify multiple opportunities for drug repurposing: Primary screen for SJ-GBM2 cells (AID 1347091); also: potency is read from the fitted curve at half-maximal effect
How it was run: as §1

[3] = qHTS of pediatric cancer cell lines to identify multiple opportunities for drug repurposing: Primary screen for A673 cells (AID 1347092); also: nearly all actives have a fitted effect of over 45% in size; also: potency is read from the fitted curve at half-maximal effect
How it was run: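 Luminescence from CellTiter-Glo, taken after 15 min at room temperature, served as the proxy for metabolically active cells following 48 h treatment. Both potency and efficacy were taken from curves fitted to the titration data.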

[4] = qHTS of pediatric cancer cell lines to identify multiple opportunities for drug repurposing: Primary screen for BT-37 cells (AID 1347094); also: potency is read from the fitted curve at half-maximal effect
How it was run: (§2)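 Plated cells (500-1,000 per well, growth media) were allowed to settle for 5 hours, treated with compound dilutions for 48 hours, then lysed with CellTiter-Glo for 15 min at room temperature before luminescence reading.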

[5] = qHTS of pediatric cancer cell lines to identify multiple opportunities for drug repurposing: Primary screen for NB-EBc1 cells (AID 1347095); also: potency is read from the fitted curve at half-maximal effect
How it was run: as §2

[6] = qHTS of pediatric cancer cell lines to identify multiple opportunities for drug repurposing: Primary screen for U-2 OS cells (AID 1347096); also: nearly all actives have a fitted effect of over 50% in size
How it was run: (§3)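 Cells (500-1,000/well) rested 5 h, then received compounds for 48 h; metabolically active cells were measured by CellTiter-Glo luminescence. Final concentrations spanned up to 46 µM (MIPE, 11-point) or 0.59 nM-46 µM (NPC, 8-point) in primary screens, 11-point in follow-ups.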

[7] = qHTS of pediatric cancer cell lines to identify multiple opportunities for drug repurposing: Primary screen for SK-N-SH cells (AID 1347098); also: nearly all actives have a fitted effect of over 65% in size; also: potency is read from the fitted curve at half-maximal effect
How it was run: as §3

[8] = qHTS of pediatric cancer cell lines to identify multiple opportunities for drug repurposing: Primary screen for NB1643 cells (AID 1347099); also: nearly all actives have a fitted effect of over 50% in size
How it was run: as §2

[9] = qHTS of pediatric cancer cell lines to identify multiple opportunities for drug repurposing: Primary screen for LAN-5 cells (AID 1347100); also: potency is read from the fitted curve at half-maximal effect
How it was run: as §3

[10] = qHTS of pediatric cancer cell lines to identify multiple opportunities for drug repurposing: Primary screen for BT-12 cells (AID 1347101); also: nearly all actives have a fitted effect of over 25% in size; also: potency is read from the fitted curve at half-maximal effect
How it was run: as §3

[11] = qHTS of pediatric cancer cell lines to identify multiple opportunities for drug repurposing: Primary screen for Rh18 cells (AID 1347102); also: nearly all actives have a fitted effect of over 65% in size
How it was run: as §3

[12] = qHTS of pediatric cancer cell lines to identify multiple opportunities for drug repurposing: Primary screen for OHS-50 cells (AID 1347103); also: nearly all actives have a fitted effect of over 40% in size; also: potency is read from the fitted curve at half-maximal effect
How it was run: as §3

[13] = qHTS of pediatric cancer cell lines to identify multiple opportunities for drug repurposing: Primary screen for RD cells (AID 1347104); also: nearly all actives have a fitted effect of over 55% in size; also: potency is read from the fitted curve at half-maximal effect
How it was run: as §2

[14] = qHTS of pediatric cancer cell lines to identify multiple opportunities for drug repurposing: Primary screen for MG 63 (6-TG R) cells (AID 1347105); also: nearly all actives have a fitted effect of over 50% in size
How it was run: as §2

[15] = qHTS of pediatric cancer cell lines to identify multiple opportunities for drug repurposing: Primary screen for control Hh wild type fibroblast cells (AID 1347106);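 also: series mostly up to about 46 µM; a drop in luminescence marks cytotoxicity and a rise apparent proliferation; nearly all actives have a fitted effect of over 55% in size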
How it was run: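 Viability after 48 h compound treatment at 37C, 500-1,000 cells/well, read as ATP luminescence with CellTiter-Glo. Primary screens used 11-point (MIPE, 0.78 nM-46 µM) or 8-point (NPC, 0.59 nM-46 µM) final concentrations; follow-up screens used 11-point dilutions.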

[16] = qHTS of pediatric cancer cell lines to identify multiple opportunities for drug repurposing: Primary screen for Rh30 cells (AID 1347107); also: series mostly up to about 46 µM; nearly all actives have a fitted effect of over 75% in size
How it was run: as §3

[17] = qHTS of pediatric cancer cell lines to identify multiple opportunities for drug repurposing: Primary screen for Rh41 cells (AID 1347108); also: nearly all actives have a fitted effect of over 70% in size; also: potency is read from the fitted curve at half-maximal effect
How it was run: as §2

[18] = qHTS of pediatric cancer cell lines to identify multiple opportunities for drug repurposing: Primary screen for SK-N-MC cells (AID 1347093); also: potency is read from the fitted curve at half-maximal effect
How it was run: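 Metabolically active cells were quantified by ATP-dependent luminescence (CellTiter-Glo, 15 min at room temperature) following 48 h treatment. Cells had been plated at 500-1,000 per well and settled for 5 h beforehand.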

[19] = qHTS of pediatric cancer cell lines to identify multiple opportunities for drug repurposing: Confirmatory screen for A673 cells (AID 1347110);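 also: potency is read from the fitted curve at half-maximal effect; cells exposed to compound for 48 h before the viability read; nearly all actives have a fitted effect of over 65% in size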
How it was run: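 qHTS titration format: primary MIPE 0.78 nM-46 µM (11 pts), NPC 0.59 nM-46 µM; confirmation 11 pts. 48 h, CTG luminescence.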

[20] = qHTS of pediatric cancer cell lines to identify multiple opportunities for drug repurposing: Primary screen for Saos-2 cells (AID 1347097); also: nearly all actives have a fitted effect of over 40% in size; also: potency is read from the fitted curve at half-maximal effect
How it was run: as §2

| Structure (SMILES) | Potency [1] | Potency [2] | Potency [3] | Potency [4] | Potency [5] | Potency [6] | Potency [7] | Potency [8] | Potency [9] | Potency [10] | Potency [11] | Potency [12] | Potency [13] | Potency [14] | Potency [15] | Potency [16] | Potency [17] | Potency [18] | Potency [19] | Potency [20] |
| --- | --- | --- | --- | --- | --- | --- | --- | --- | --- | --- | --- | --- | --- | --- | --- | --- | --- | --- | --- | --- |
| Cc1ccccc1C(=O)N1CC/C(=N\OS(=O)(=O)O)c2ccc(Cl)cc21 | inactive | inactive | inactive | inactive | inactive | inactive | inactive | inactive | inactive | inactive | inactive | inactive | inactive | inactive | inactive | inactive | inactive | – | – | – |
| CCN1CCN(c2cc(-c3ccc(F)cc3)c3c(n2)CCCCCC3)CC1 | inactive | – | inactive | – | inactive | inactive | inactive | inactive | inactive | inactive | inactive | – | inactive | inactive | inactive | inactive | – | inactive | – | – |
| Nc1c2ccccc2nc2ccccc12 | 21.1 µM (active) | – | 6.68 µM (active) | 8.71 µM (active) | 3.76 µM (active) | – | 9.7 µM (active) | – | – | 12.3 µM (active) | – | 24.6 µM (active) | 15 µM (active) | – | – | – | 16.8 µM (active) | 11.9 µM (active) | 6.57 µM (active) | – |
| CCCOc1ccc2c(c1)CC[C@@H]1[C@@H]2CC[C@]2(C)C(OC)CC[C@@H]12 (some centres not stated) | inactive | inactive | – | inactive | inactive | inactive | inactive | inactive | inactive | inactive | inactive | – | inactive | inactive | inactive | inactive | inactive | inactive | – | – |
| Oc1ccc(CCNCCCCCCNCCc2ccccc2)cc1O | inactive | – | – | inactive | – | inactive | – | inactive | – | – | – | – | – | inactive | inactive | inactive | – | 23.7 µM (active) | – | – |
| CC(C)OC(=O)c1cc2c(OCC(O)CNC(C)(C)C)cccc2[nH]1 (configuration not stated) | inactive | inactive | – | inactive | inactive | inactive | inactive | inactive | inactive | inactive | inactive | – | – | inactive | inactive | inactive | – | inactive | – | inactive |
| C/C(=C(/OCCOc1ccc(Cl)cc1)c1ccc(Cl)cc1Cl)n1ccnc1 | inactive | inactive | – | inactive | inactive | inactive | – | – | inactive | – | inactive | – | – | inactive | inactive | inactive | inactive | 21.1 µM (active) | – | inactive |
| O=C1OC2(c3ccccc31)c1cc(I)c(O)c(I)c1Oc1c2cc(I)c(O)c1I | inactive | – | inactive | inactive | inactive | inactive | inactive | – | inactive | – | – | – | inactive | inactive | inactive | – | inactive | – | – | – |
| CCCN(CCC)C(=O)C(CCC(=O)OCCCN1CCN(CCOC(=O)Cc2c(C)n(C(=O)c3ccc(Cl)cc3)c3ccc(OC)cc23)CC1)NC(=O)c1ccccc1 (configuration not stated) | inactive | 18.8 µM (active) | – | – | – | inactive | – | inactive | – | inactive | – | – | – | – | inactive | inactive | inactive | – | – | – |
| Cc1cc(O)c(C)c(C)c1O | inactive | inactive | – | inactive | inactive | inactive | inactive | inactive | 16.8 µM (active) | inactive | inactive | inactive | inactive | inactive | inactive | inactive | inactive | – | – | inactive |
| CCCCCCOC(=O)NC(=N)c1ccc(NCc2nc3cc(C(=O)N(CCC(=O)OCC)c4ccccn4)ccc3n2C)cc1 | inactive | 21.1 µM (active) | – | – | – | inactive | – | inactive | – | – | inactive | – | – | inactive | – | inactive | – | – | – | – |
| Nc1nc(=O)n([C@@H]2O[C@H](CO)[C@@H](O)[C@@H]2F)cc1I | inactive | inactive | – | – | inactive | inactive | inactive | inactive | inactive | – | inactive | – | inactive | inactive | inactive | inactive | inactive | inactive | – | inactive |
| O=C(c1cc(O)c(O)c(O)c1)c1ccc(O)c(O)c1O | inactive | inactive | – | – | inactive | – | – | inactive | – | – | inactive | 24.6 µM (active) | inactive | inactive | inactive | inactive | inactive | – | – | 26.6 µM (active) |
| CCCC(=O)c1cc(O)c(O)cc1O | inactive | – | 12.2 µM (active) | – | – | inactive | – | inactive | – | inactive | – | – | inactive | inactive | – | inactive | inactive | – | – | – |
| COC(=O)[C@H]1[C@H]2C[C@@H]3c4[nH]c5cc(OC)ccc5c4CCN3C[C@H]2C[C@@H](OC(=O)/C=C/c2ccc(O)c(OC)c2)[C@@H]1OC | inactive | – | – | – | – | – | 21.7 µM (active) | – | 21.1 µM (active) | – | – | 34.7 µM (active) | – | – | – | – | – | 5.96 µM (active) | – | 16.8 µM (active) |
| CCC(C(=O)OCCN1CCOC(c2ccccc2)C1C)c1ccccc1 (configuration not stated) | inactive | – | inactive | inactive | inactive | inactive | – | inactive | inactive | – | inactive | – | inactive | inactive | inactive | inactive | inactive | inactive | – | inactive |
| CN(C)CCOC1=Cc2ccccc2Sc2ccc(Cl)cc21 | inactive | inactive | – | – | inactive | inactive | – | inactive | inactive | – | inactive | 24.6 µM (active) | – | inactive | inactive | inactive | inactive | inactive | – | – |
| COc1cc2nc(Cl)nc(N)c2cc1OC | inactive | inactive | – | inactive | inactive | inactive | inactive | inactive | inactive | – | inactive | inactive | inactive | inactive | inactive | inactive | inactive | – | – | – |
